PLCb3 inh = PLC-beta3 (human) inhibition, primary screen | 370,000 tested, 0.18% active | inhibition, % at 12.2 µM | Purified PLC-beta3, fluorogenic substrate, fluorescence | Q01970
sPLA2-III inh = Blocks human group III sPLA2 activity. QFRET BODIPY PC-A2 liposome hydrolysis, fluorescence. 370,000 tested, 0.56% active. inhibition, % at 12.2 µM. Q9NZ20;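 active = inhibition above mean plus 3 SD of compounds lying within the high and low control bounds, cut at about 19% in these data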
Target sequence (Q9NZ20 whole entry, looked up): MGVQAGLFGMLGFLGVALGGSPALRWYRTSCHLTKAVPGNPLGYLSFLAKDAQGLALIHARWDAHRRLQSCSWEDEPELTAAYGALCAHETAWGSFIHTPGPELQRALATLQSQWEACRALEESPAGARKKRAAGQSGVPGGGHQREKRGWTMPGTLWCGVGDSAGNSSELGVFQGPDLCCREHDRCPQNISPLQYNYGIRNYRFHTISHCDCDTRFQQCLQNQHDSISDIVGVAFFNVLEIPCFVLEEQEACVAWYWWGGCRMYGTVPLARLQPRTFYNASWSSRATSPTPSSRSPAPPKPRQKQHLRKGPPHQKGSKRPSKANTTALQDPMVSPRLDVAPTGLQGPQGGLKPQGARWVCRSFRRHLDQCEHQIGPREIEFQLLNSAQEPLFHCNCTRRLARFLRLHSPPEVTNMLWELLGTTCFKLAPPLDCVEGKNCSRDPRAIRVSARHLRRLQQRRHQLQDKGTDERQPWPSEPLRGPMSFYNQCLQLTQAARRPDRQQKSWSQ
PLCg1 inh = PLC-gamma1 (human) inhibition, primary screen. purified PLC-gamma1, fluorogenic substrate, fluorescence. 370,000 tested, 0.84% active. AID 720700. inhibition, % at 12.2 µM; in the data active = inhibition above about 9.5%
DAGLB inhibitor = blocks human DAGLB lipase activity | Q8NCG7 | HEK293T DAGLB membrane lysate, EnzChek fluorogenic substrate | inhibition, % at 5.17 µM | 340,000 tested, 0.059% active; in the data active = inhibition above about 34%
PLCgamma1 ctr = counter-screen for PLC-beta3 inhibitors: inhibitors of human PLC-gamma1. shares compounds with PLCg1 inh. purified PLC-gamma1, fluorogenic substrate, fluorescence. inhibition, % at 12.3 µM. 3,300 tested, 3.1% active. AID 743258; in the data active = inhibition above about 9.5%
PLCbeta3 conf = human PLC-beta3 inhibition, confirmation; shares compounds with PLCg1 inh; purified PLC-beta3, fluorogenic substrate fluorescence; inhibition, % at 12.3 µM; 3,300 tested, 1% active; AID 743261
Each line names hits and unclear results; the compound was inactive in the other large screens (follow-up assays come after a bar, where shown). Rows were chosen to be rich in hits. Some 1.5% of all compounds tested hit in one or more screens of this group. Cut-off read from the data, not from the text of the source, unless noted: active = inhibition above about 11%; inactive = the rest.

CC1C(=O)Nc2ccccc2N1C(=O)c1cccc(C(F)(F)F)c1 (stereo not drawn)	PLCg1 inh 13 | PLCgamma1 ctr inactive | PLCbeta3 conf inactive
CCCNC(=S)Nc1ccc(Nc2ccccc2)cc1	none
Cc1onc(-c2ccccc2)c1C(=O)NC(=S)NNC(=O)c1ccco1	none (no result: DAGLB inhibitor)
Clc1ccc([C@H]2OC[C@@]3(CNCc4ccccn4)CS[C@H](c4ccc(Cl)cc4)N23)cc1	none (no result: DAGLB inhibitor)
CCOC(=O)c1sc(=S)n(-c2ccccc2)c1N	none
CC(C)(Oc1ccc(Cl)cc1)C(=O)OCC(=O)Nc1ncc(Cl)cc1Cl	PLCb3 inh 12 | PLCgamma1 ctr inactive | PLCbeta3 conf inactive
C=CCN1C(=O)[C@@H](CC(=O)N2CCC(c3ccccc3)CC2)[C@]2(C(=O)OCC)CCCCC/C=C/12	none (no result: DAGLB inhibitor)
Nc1[nH]c(C(=O)c2ccccc2)c(-c2ccc(Br)cc2)c1C(=O)NCCCN1CCOCC1	none (no result: DAGLB inhibitor)
COc1ccccc1-c1cc(C(=O)NC(C)C)no1	none
C=CCn1c(SCCN2C(=O)c3ccccc3C2=O)nc2scc(-c3ccc(F)cc3)c2c1=O	PLCg1 inh 12.7 | PLCgamma1 ctr inactive | PLCbeta3 conf inactive
COc1ccc(Cn2cc(CN3[C@@H](C)COc4cc(Br)ccc4S3(=O)=O)nn2)cc1	none (no result: DAGLB inhibitor)
COc1ccc(CC(=O)NCc2ccc3c(c2)cc(C)n3C)cc1	none
CC(C)C[C@H](NC(=O)c1nc[nH]c1C(=O)N1CCN(C(=O)OC(C)(C)C)CC1)C(=O)OCc1ccccc1	PLCg1 inh 10.4 | PLCgamma1 ctr inactive | PLCbeta3 conf inactive
CC12CCC(C(=O)N3CCCCC3)(CC1=O)C2(C)C (stereo not drawn)	none
CN(CC(=O)Nc1ccc(Cl)c(C(F)(F)F)c1)C(=O)Cc1n[nH]c(=O)c2ccccc12	PLCg1 inh 10.0 | PLCgamma1 ctr inactive | PLCbeta3 conf inactive
Cc1cc(OCCCn2ccnc2)ccc1[N+](=O)[O-]	none
COC(=O)C1=C(C)N(C)C(=NCc2ccc(OC)cc2)NC1c1ccc(Cl)cc1 (stereo not drawn)	none (no result: DAGLB inhibitor)
N#Cc1c(NC(=O)CSc2nnnn2C2CCCC2)sc2c1CCCC2	PLCg1 inh 10.0 | PLCgamma1 ctr inactive | PLCbeta3 conf inactive
COC(=O)[C@]12C[C@H](CC(=O)NCc3ccc(C)o3)C(=O)N(CCC3=CCCCC3)C1=C[C@H](C1CCCC1)O[C@@H]2C	none (no result: DAGLB inhibitor)
CCCNC(=O)C1(C)CCN(C(=O)c2ccc(C)c(F)c2)C1 (stereo not drawn)	PLCb3 inh 12 (no result: DAGLB inhibitor) | PLCgamma1 ctr inactive | PLCbeta3 conf inactive
Cc1cnc(CNC(=O)c2csc(COCCO)n2)cn1	none (no result: DAGLB inhibitor)
O=C(c1ccco1)N1CCN=C1SCc1ccccc1Cl	PLCb3 inh 17 | PLCgamma1 ctr inactive | PLCbeta3 conf inactive
O=C(NCCc1ccccc1)OCc1cn(Cc2ccc(F)cc2)nn1	none (no result: DAGLB inhibitor)
Cc1ccc[n+](/C(=C\C(=C=[N-])C#N)C(=O)c2ccc(Cl)cc2)c1	PLCg1 inh 9.7 | PLCgamma1 ctr inactive | PLCbeta3 conf inactive
CCC(C)N(C(=O)c1ccc(CNC(=O)c2cccc(Br)c2)cc1)C(C)CC (stereo not drawn)	none (no result: DAGLB inhibitor)
OCC[C@H]1C[C@@H](O)[C@H](O)[C@]2(CCc3ccccc3O2)O1	PLCb3 inh 11 | PLCgamma1 ctr inactive | PLCbeta3 conf inactive
O=C(NNC(=O)c1cccc2ccccc12)c1ccc(F)cc1	PLCb3 inh 16.9 | PLCgamma1 ctr inactive | PLCbeta3 conf inactive
O=C(Cc1cccc2ccccc12)NN1C(=O)CSC1=S	none
CCOC(=O)CSC1=C(C#N)C(c2sccc2C)C(C(C)=O)=C(C)N1 (stereo not drawn)	none
OCC[C@H]1C[C@@H](O)[C@H](O)[C@@]2(CCc3ccccc3O2)O1	none
COC(=O)[C@]12C[C@H](CC(=O)N3CCN(C(=O)C4CC4)CC3)C(=O)N(Cc3ccc(Cl)cc3Cl)C1=C[C@H](C(C)(C)C)O[C@@H]2C	none (no result: DAGLB inhibitor)
CCOCCCNC(=O)CN1CCN(S(=O)(=O)c2ccc3c(c2)CCC3)CC1	PLCg1 inh 9.6 | PLCgamma1 ctr inactive | PLCbeta3 conf inactive
CC(C)CC(CCOCCO)NC(=O)OCc1ccccc1[N+](=O)[O-] (stereo not drawn)	none (no result: DAGLB inhibitor)
Cc1cccc(CCNC(=O)C2CCCN(S(=O)(=O)c3cccc4nsnc34)C2)c1 (stereo not drawn)	PLCg1 inh 16.8 | PLCgamma1 ctr inactive | PLCbeta3 conf inactive
CN(C)N1C(=O)CC(NNC(=O)c2ccncc2)C1=O (stereo not drawn)	PLCg1 inh 10.4 | PLCgamma1 ctr inactive | PLCbeta3 conf inactive
Cc1[nH]n(-c2ccccc2)c(=O)c1C(c1cccc([N+](=O)[O-])c1O)c1c(C)[nH]n(-c2ccccc2)c1=O	PLCb3 inh 14, PLCg1 inh 31 | PLCgamma1 ctr inactive | PLCbeta3 conf inactive
COC(=O)C1=C(C(=O)OC)[C@@H]2N(C)c3ccc(OC)cc3[C@@]23C[C@@H](C(=O)OC)N(C(=O)CC(C)C)C3=N1	PLCg1 inh 9.6 | PLCgamma1 ctr inactive | PLCbeta3 conf inactive
O=C(Nc1ccc(N2C(=O)CC3(CCCCC3)C2=O)c(Cl)c1)c1ccccn1	none (no result: DAGLB inhibitor)
CCCC(C)C(=O)Nc1cc([N+](=O)[O-])ccc1Cl (stereo not drawn)	none
S=C(Nc1ccccc1)c1ccccn1	PLCb3 inh 12, PLCg1 inh 11 | PLCgamma1 ctr inactive | PLCbeta3 conf inactive
Cc1nn(C(=O)N2CCOCC2)c(C)c1CN1C(=O)c2ccccc2C1=O	none
CC(=O)c1c(C)nn(C(=O)N2CCOCC2)c1C	PLCb3 inh 15 | PLCgamma1 ctr inactive | PLCbeta3 conf inactive
CN(C(=O)c1ccccc1)C1c2c(ccc3ccccc23)OCC1CO (stereo not drawn)	PLCg1 inh 10.4 | PLCgamma1 ctr inactive | PLCbeta3 conf 11.5
C=CCNC(=S)N/N=C/c1ccc(OCc2ccccc2Cl)cc1	PLCg1 inh 10 | PLCgamma1 ctr inactive | PLCbeta3 conf inactive
CCOC(=O)C1(CC2CC2)CCN(S(=O)(=O)C[C@]23CC[C@H](CC2=O)C3(C)C)CC1	PLCg1 inh 11.9 | PLCgamma1 ctr inactive | PLCbeta3 conf inactive
CN1CCN(c2ccc3c(c2)Oc2ccccc2CN(Cc2cn(Cc4ccc(C(F)(F)F)cc4)nn2)S3(=O)=O)CC1	none (no result: DAGLB inhibitor)
O=C(CSc1nccn1Cc1ccco1)Nc1ccc(F)cc1	none
CN(CC(=O)Nc1cccc(F)c1)C(=O)Cc1n[nH]c(=O)c2ccccc12	none
Cc1c(C(C)c2ccccc2O)c2ccccc2n1C (stereo not drawn)	none (no result: DAGLB inhibitor)
Cn1c(SCC(=O)NC2CCCCC2)nnc1-c1cccnc1	none
O=C1CCCC(O)=C1N=Nc1c(Cl)cc(Cl)cc1Cl	PLCg1 inh 10 | PLCgamma1 ctr inactive | PLCbeta3 conf inactive
Cc1ccc(S(=O)(=O)N2C(N)=C(C(=O)NCc3ccc(Br)cc3)C(c3ccc(Cl)cc3)C2C(=O)c2ccccc2)cc1 (stereo not drawn)	none (no result: DAGLB inhibitor)
O=C(OC12CCCN(C1)/C(=C/c1ccccc1)C2)C1CCCCC1 (stereo not drawn)	none (no result: DAGLB inhibitor)
Nc1cc(=O)[nH]c(SCc2cccc(Cl)c2)n1	PLCg1 inh 10.0 | PLCgamma1 ctr inactive | PLCbeta3 conf inactive
CCN(CC)C(=O)CC[C@H]1CC[C@]2(CCCN(C(=O)C3CCCC3)C2)O1	none (no result: DAGLB inhibitor)
CC(=O)c1ccc(N2CCC(c3cc(-c4ccc(Cl)cc4Cl)n[nH]3)CC2)c([N+](=O)[O-])c1	PLCg1 inh 15 | PLCgamma1 ctr inactive | PLCbeta3 conf inactive

From PubChem BioAssay
